# Inconclusive results are not listed. Activity calls are given as the source filed them. The call rests on the fitted dose curve; in most records, active means well fitted curve in the direction sought with a large enough effect; inconclusive means small, poorly fitted or top-dose-only effect, or another doubt; inactive means no such curve, though single readings can be large; an effect the other way counts as inactive or inconclusive.
# Tests used:
# [1] = qHTS of pediatric cancer cell lines to identify multiple opportunities for drug repurposing: Confirmatory screen for BT-37 cells (AID 1347117); further: nearly all actives have a fitted effect of over 55% in size
# Summary of the method: (§1)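 Cells (500-1,000/well) in growth media were settled 5 h at 37 degrees C, then given compounds for 48 h. Viability was read as CellTiter-Glo luminescence. Primary runs used MIPE at 11 points (0.78 nM-46 µM) and NPC at 8 points (0.59 nM-46 µM); follow-ups used 11 points.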
# [2] = qHTS of pediatric cancer cell lines to identify multiple opportunities for drug repurposing: Confirmatory screen for TC32 cells (AID 1347118);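 further: cells exposed to compound for 48 h before the read; nearly all actives have a fitted effect of over 65% in size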
# Summary of the method: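 Measured quantity: luminescence from CellTiter-Glo, reflecting metabolically active TC32 cells following 48 h of compound. Curves came straight from multi-point titrations, with 8 or 11 points in primary and 11 in confirmatory screening.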
# [3] = qHTS of pediatric cancer cell lines to identify multiple opportunities for drug repurposing: Confirmatory screen for U-2 OS cells (AID 1347122); further: nearly all actives have a fitted effect of over 65% in size
# Summary of the method: as §1
# [4] = qHTS of pediatric cancer cell lines to identify multiple opportunities for drug repurposing: Confirmatory screen for Rh30 cells (AID 1347126); further: nearly all actives have a fitted effect of over 55% in size
# Summary of the method: as §1
# [5] = qHTS of pediatric cancer cell lines to identify multiple opportunities for drug repurposing: Confirmatory screen for SK-N-SH cells (AID 1347129);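 further: cells exposed to compound for 48 h before viability read; nearly all actives have a fitted effect of over 60% in size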
# Summary of the method: as §1
# [6] = tested on: Zika virus NS2B-NS3 protease; test: Primary screen GU AMC qHTS for Zika virus inhibitors (AID 1347154); further: nearly all actives have a fitted effect of over 70% in size
# Summary of the method: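 Unlinked Zika NS2B hydrophilic domain/NS3 protease domain noncovalent complex (25 nM final) in 10 mM Tris-HCl pH 8.0, 0.01% Tween 20, with AMC peptide substrate. Fluorescence (ex 340, em 450 nm) change over 15 min, room temperature; percent inhibition fitted to 4-parameter Hill equation.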
# [7] = qHTS of pediatric cancer cell lines to identify multiple opportunities for drug repurposing: Confirmatory screen for MG 63 (6-TG R) cells (AID 1347119); further: nearly all actives have a fitted effect of over 55% in size
# Summary of the method: as §1
# [8] = qHTS of pediatric cancer cell lines to identify multiple opportunities for drug repurposing: Confirmatory screen for Rh18 cells (AID 1347125); further: nearly all actives have a fitted effect of over 55% in size
# Summary of the method: as §1
# [9] = qHTS of pediatric cancer cell lines to identify multiple opportunities for drug repurposing: Confirmatory screen for Saos-2 cells (AID 1347127); further: nearly all actives have a fitted effect of over 60% in size
# Summary of the method: as §1
# [10] = qHTS of pediatric cancer cell lines to identify multiple opportunities for drug repurposing: Confirmatory screen for OHS-50 cells (AID 1347128)
# Summary of the method: as §1
# [11] = qHTS of pediatric cancer cell lines to identify multiple opportunities for drug repurposing: Confirmatory screen for Rh41 cells (AID 1347123);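 further: 48 h compound exposure; nearly all actives have a fitted effect of over 60% in size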
# Summary of the method: as §1
# [12] = qHTS of pediatric cancer cell lines to identify multiple opportunities for drug repurposing: Confirmatory screen for RD cells (AID 1347124);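 further: cells exposed to compound for 48 h before viability readout; nearly all actives have a fitted effect of over 65% in size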
# Summary of the method: as §1
# [13] = qHTS of pediatric cancer cell lines to identify multiple opportunities for drug repurposing: Confirmatory screen for control Hh wild type fibroblast cells (AID 1347121); further: nearly all actives have a fitted effect of over 70% in size
# Summary of the method: as §1
# [14] = qHTS of pediatric cancer cell lines to identify multiple opportunities for drug repurposing: Confirmatory screen for SJ-GBM2 cells (AID 1347116); further: nearly all actives have a fitted effect of over 60% in size
# Summary of the method: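 Viability measured as metabolically active cells via CellTiter-Glo luminescence following 48 hours of compound exposure, 11-point dilutions in confirmatory testing. 500-1,000 cells/well plated 5 hours before dosing; controls were DMSO and 2.3 µM bortezomib.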
# [15] = tested on: Zika virus NS2B-NS3 protease (unlinked complex); test: Confirmatory screen GU AMC qHTS for Zika virus inhibitors (AID 1347153); further: nearly all actives have a fitted effect of over 70% in size
# Summary of the method: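 Unlinked enzyme 25 nM, Tris pH 8.0/0.01% Tween 20; cpd 15 min RT, dark; + AMC substrate 10 µM (Km 18.3 µM); 340/450 nm read at t0 and 15 min; % inhibition → 4-param fit.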
# Potency means the concentration at half of the fitted maximal effect.
Compound,Potency [1],Potency [2],Potency [3],Potency [4],Potency [5],Potency [6],Potency [7],Potency [8],Potency [9],Potency [10],Potency [11],Potency [12],Potency [13],Potency [14],Potency [15]
COc1cc2c(NC3CCN(C(C)C)CC3)nc(C3CCCCC3)nc2cc1OCCCN1CCCC1,26100 nM (active),4140 nM (active),inactive,inactive,7430 nM (active),inactive,–,–,–,–,–,–,–,–,–
CC(C)(O)c1cc2nc(-c3cnc(N)nc3)nc(N3CCOCC3)c2s1,1650 nM (active),827 nM (active),–,–,935 nM (active),inactive,369 nM (active),1650 nM (active),1650 nM (active),2930 nM (active),–,–,–,–,–
Cc1ccc(NC(=O)C2(c3ccc4c(c3)OC(F)(F)O4)CC2)nc1-c1cccc(C(=O)O)c1,inactive,inactive,9270 nM (active),9270 nM (active),inactive,inactive,inactive,–,inactive,–,8270 nM (active),10400 nM (active),–,–,–
CCNC(=O)Nc1ccc2ncc(Nc3ccc(C)cc3)nc2n1,inactive,inactive,inactive,inactive,inactive,inactive,–,inactive,inactive,inactive,inactive,inactive,–,–,–
Cc1[nH]nc2ccc(-c3cncc(OC[C@@H](N)Cc4ccccc4)c3)cc12,2930 nM (active),2930 nM (active),–,47900 nM (active),2150 nM (active),–,3690 nM (active),8270 nM (active),4650 nM (active),4650 nM (active),–,–,–,–,–
Cc1cnc(Nc2ccc(F)cc2Cl)nc1-c1c[nH]c(C(=O)N[C@H](CO)c2cccc(Cl)c2)c1,inactive,inactive,6570 nM (active),–,18700 nM (active),–,–,inactive,inactive,–,18500 nM (active),–,inactive,–,–
CC1(C)CCC(c2ccc(Cl)cc2)=C(CN2CCN(c3ccc(C(=O)NS(=O)(=O)c4ccc(N[C@H](CCN5CCOCC5)CSc5ccccc5)c(S(=O)(=O)C(F)(F)F)c4)cc3)CC2)C1,inactive,inactive,inactive,–,–,–,–,inactive,inactive,inactive,inactive,inactive,inactive,–,–
Cc1c(NC(=O)OC[C@@H]2COCCN2)cn2ncnc(Nc3ccc4c(cnn4Cc4cccc(F)c4)c3)c12,18500 nM (active),26100 nM (active),20800 nM (active),–,–,–,–,–,inactive,–,16500 nM (active),inactive,inactive,–,–
Cc1cc(C(=O)N2CCN(c3cccc(Cl)c3)CC2)n(-c2ccccc2)n1,5220 nM (active),2610 nM (active),3290 nM (active),–,inactive,inactive,–,–,–,–,–,–,–,–,–
CC(NCc1ccc2c(c1)nc(NC(=O)c1ccc(-c3cn[nH]c3)s1)n2CC(C)(C)O)C(C)(C)C (centres undefined),–,–,928 nM (active),657 nM (active),833 nM (active),–,1310 nM (active),2610 nM (active),928 nM (active),827 nM (active),737 nM (active),–,7370 nM (active),1040 nM (active),–
CC(C)c1cnn2c(NCc3ccccc3)cc(N[C@@H](CO)[C@H](O)CO)nc12,369 nM (active),522 nM (active),465 nM (active),–,332 nM (active),–,827 nM (active),–,585 nM (active),522 nM (active),737 nM (active),737 nM (active),inactive,–,–
Cc1c(C)n(Cc2ccc(-c3ccccc3C(=O)O)cc2)c2ccc(C(=O)N[C@@H](C)c3ccc([N+](=O)[O-])cc3)cc12,inactive,inactive,inactive,inactive,inactive,19200 nM (active),inactive,inactive,inactive,inactive,9270 nM (active),–,inactive,–,21500 nM (active)
O=C(O)c1ccc2cc(-c3ccc(O)c(C45CC6CC(CC(C6)C4)C5)c3)ccc2c1,1470 nM (active),585 nM (active),–,104 nM (active),inactive,–,–,–,1310 nM (active),2930 nM (active),3290 nM (active),–,–,–,–
CC(=O)Nc1nc(C)c(-c2ccc(Cl)c(S(=O)(=O)NCCO)c2)s1,18500 nM (active),7370 nM (active),14700 nM (active),14700 nM (active),–,inactive,2330 nM (active),11700 nM (active),16500 nM (active),11700 nM (active),5850 nM (active),–,–,–,–
COC(=O)Nc1ccc(-c2nc(N3CCOCC3)c3cnn(C4CCN(Cc5cccnc5)CC4)c3n2)cc1,928 nM (active),1310 nM (active),11700 nM (active),5850 nM (active),14800 nM (active),inactive,–,–,–,–,1310 nM (active),–,–,–,–

# Reference: PubChem BioAssay (NCATS)
